ELG1 genotox = inducers of genotoxicity in HEK293T ELG1-luciferase cells; Potency, µM (highest dose often 46 µM), for the others: at the highest dose activity change, positive = activation, most hits filed as activators; HEK293T ELG1-luciferase reporter, luminescence, 16 h; hit rate 1.3% among 330,000; also: % of control where 0% means no effect; nearly all actives have a fitted effect of over 60% in size
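DMSO vehicle served as control against compound-treated ELG1-luciferase HEK293T cells; exposure lasted 16 hr at 37 °C and 5% CO2, followed by ONE-Glo luminescence detection after 30 min.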
SW480 rerep = induces DNA re-replication in SW480 colon adenocarcinoma cells; SW480 DNA re-replication, Hoechst DNA content imaging, 48 h; AID 624297; Potency, µM (doses to about 46.1 µM), inactives show top-dose re-replication activation, usual class: activators; hit rate 1.8% among 340,000; also: % of control where 0% means no effect; nearly all actives have a fitted effect of over 55% in size
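SW480 cells exposed to compounds for 48 hr at 37 C, 5% CO2, then Hoechst-stained 40 min. Nuclear DNA content imaged by fluorescence scanning (405 nm excitation, 500-530 nm emission); re-replication scored as increased high-intensity nuclei.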
p53 reactivator = mutant p53 re-activation in reporter cells | H1299 p53-A138V BP100-luciferase reporter, luminescence, 24 h | Potency, µM (highest dose often 92.2 µM), without a hit: at the top dose activity change, positive = activation, usual class: activators | hit rate 0.063% among 320,000; also: % of control where 0% means no effect; nearly all actives have a fitted effect of over 45% in size
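p53-null H1299 cells stably carrying temperature-sensitive p53-A138V and a BP100-luciferase reporter were pinned with compounds (4-point, 1:5 series) and held 24 hrs at 37 deg C. Luminescence was read 10 min after detection reagent.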
AT treatment = potential ataxia-telangiectasia treatment. hit rate 0.19% among 320,000. F2112 A-T fibroblasts, KAP-1 phosphorylation AlphaLISA; neocarzinostatin DNA damage 30 min before lysis. Potency, µM (highest dose often 57.5 µM), for the others: at the highest dose activation, most hits filed as activators; also: % of control where 0% means no effect; nearly all actives have a fitted effect of over 45% in size
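hTERT-immortalized A-T patient fibroblasts (F2112), 500 cells/well in OPTI-MEM, 1% FBS, got compounds for 60 min, then NCS for 30 min at 37C. Lysates were then assayed for phospho-KAP-1 by AlphaLISA (anti-pKAP1 donor, anti-KAP1 acceptor beads), 6 hr at 25C.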
MCF10A rereplic = inducers of DNA re-replication in MCF 10A breast cells | Potency, µM (doses to about 46.1 µM), for inactives: at the top dose activity, positive = re-replication, most hits filed as activators | AID 624296 | hit rate 2.9% among 350,000 | MCF 10A DNA re-replication, Hoechst nuclear intensity, 48 h; also: % of control where 0% means no effect; nearly all actives have a fitted effect of over 50% in size
ELG1 repair inh = inhibitors of ELG1-dependent DNA repair in HEK293T cells; HEK293T ELG1-luciferase reporter, luminescence, 16 h; DNA damage induced by 5-fluorouridine; Potency, µM (titrated, usually from 46.1 µM), for the others: at the highest dose activity change, negative = inhibition, usual class: inhibitors; hit rate 2.3% among 330,000; AID 504467; also: % is scaled to controls: 0 for no effect and ±100 for the full control effect; nearly all actives have a fitted effect of over 55% in size
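Luminescence from the luciferase reporter, measured 30 min after ONE-Glo reagent at room temperature, was the read-out. Beforehand, 2,000 cells per well were exposed for 16 hr at 37 °C to 5-fluorouridine together with compound or vehicle.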
Starred values were filed as active, the others as inactive; ? = inconclusive; nt = not tested or not shown; [ ] = remark or other dose. Rows were chosen to be rich in hits. Some 7.1% of all compounds tested hit in one or more screens of this group. Calls follow the shape of the dose curve; as a rule, active = well fitted curve in the direction sought with a large enough effect; inconclusive = small, poorly fitted or top-dose-only effect, or another doubt; inactive = no such curve, though single readings can be large; an effect the other way counts as inactive or inconclusive. Potency is read from the fitted curve at half-maximal effect.

SMILES	ELG1 genotox	SW480 rerep	p53 reactivator	AT treatment	MCF10A rereplic	ELG1 repair inh
CCN(CC)C(=O)c1cccc(NC(=O)c2cc(C3CC3)nc3c2cnn3C(C)C)c1	-8%	-6%	-16%	-15%	1%	?
CCOC(=O)c1cc(-c2ccccc2)sc1NC(=O)C(C)C	-4%	1%	26%	10%	?	-25%
O.O.O.O.O.O.O.O=S(=O)([O-])[O-].[Co+2]	nt	5%	nt	nt	7%	nt
COCc1cc(=O)[nH]c(Nc2nc3ccc(C)cc3o2)n1	23µM*	?	?	-2%	?	?
Cc1ccc(N(CC(=O)Nc2ccc(F)c(Cl)c2)S(=O)(=O)c2c(C)noc2C)cc1	-5%	9%	-20%	-3%	12µM*	4%
O=C(NNS(=O)(=O)c1ccccc1[N+](=O)[O-])c1cccc(Br)c1	-5%	-10%	?	-6%	-1%	-9%
COc1ccc(-n2nc3cc(C)c(N)c(Br)c3n2)cc1	7.3µM*	12%	21%	27%	27%	?
Cc1cc(C)c(OCC(=O)Nc2ccc3c(c2)OCO3)cc1C	?	1%	12%	16%	-191%[0.0737 µM]	?
Cc1occc1C(=O)Nc1sc2c(c1C(N)=O)CCCCC2	10µM*	1%	?	6%	11%	?
O=S(=O)(c1ccccc1)N1CCC(O)(CSc2ccc(F)cc2)CC1	-1%	-2%	-1%	2%	?	?
Cc1ccc2nc(-c3ccc(NC(=O)CSc4nccc(=O)[nH]4)cc3)sc2c1	?	19%	?	3%	?	?
COc1ccc(-c2[nH]c3ccccc3c2SCCNC(=O)c2ccccc2)cc1	-20%	13%	2%	-30%	17%	16µM*
Cc1cc2c(C)cc(=O)oc2c2c1NCCC2	nt	?	nt	nt	13µM*	nt
Cc1cc(C)n2nc(C(=O)N/N=C/c3cccc(Cl)c3)nc2n1	4%	-12%	-2%	1%	7%	3%
Cc1ccc(CN2C(=O)[C@H]3Cc4c([nH]c5ccccc45)C(C)(C)N3C2=O)cc1	nt	?	nt	nt	21µM*	nt
Cc1cc(C)cc(NC(=O)COc2coc(CN3CCc4ccccc4C3)cc2=O)c1	-1%	1%	-3%	11%	9%	1%
CCCC(=O)NC(=S)Nc1ccc(N2CCN(C(=O)c3cccs3)CC2)cc1	-15%	-8%	-5%	-1%	?	16µM*
COc1cc(SC)ccc1C(=O)NCCCn1ccnc1	-3%	-4%[9.22 µM]	nt	4%	-12%	2%
O=C(CN1C2CCCC1CC(NC(=O)C1CCCCC1)C2)NCc1ccc(F)cc1 (configuration not stated)	-7%	-5%	14%	6%	-5%	12µM*
CSc1nsc(SCC(=O)Nc2ccc(C(C)=O)cc2)n1	8.2µM*	?	?	nt	21%	?
Cc1onc(-c2ccccc2)c1C(=O)NC(=S)NNC(=O)c1ccco1	2%	19%	8%	-3%	8%	23µM*
COc1cc(C2NC(=O)NC(c3ccccc3)=C2C(C)=O)c(Cl)cc1OCC(=O)O (configuration not stated)	-5%	4.1µM*	4%	-7%	7%	2%
Cc1ccc(S(=O)(=O)Nc2ccc(O)c3cccnc23)cc1	-11%	23µM*	-17%	-3%	?	18µM*
